Inconclusive results are not listed. Entries that show only a call come without a potency. Activity calls are given as the source filed them. Unless noted, calls follow the shape of the full dose curve.
system: not listed separately; assay: cAMP Responsive Elements (CRE) small molecule antagonists, cell-based qHTS assay (AID 1963591; active = well fitted inhibition curve with a large enough effect in the signal ratio in the repeat runs, not every such curve was filed as active; the % refers to the signal ratio); details: CRE-bla HEK293T, beta-lactamase FRET ratio; series mostly up to 92.4 µM
Procedure, shortened: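 First, CRE-bla HEK293T cells settled 18 h at 37 C. Next, compound and 0.25 uM final NKH477 were applied for 3 h. Last, LiveBLAzer B/G substrate was loaded for 2 h at room temperature.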

Row | Structure (SMILES) | Potency | activity change, negative = inhibition
1 | S=C(NC1CCCCC1)NC1CCCCC1 | inactive | 
2 | O=c1cc(-c2ccccc2)oc2ccccc12 | inactive | 
3 | CC(C)(N=C=O)c1cccc(C(C)(C)N=C=O)c1 | inactive | 
4 | Nc1cccc(N)n1 | inactive | 
5 | O=S(=O)(Oc1ccc(Cl)cc1Cl)c1ccccc1 | inactive | 
6 | C[N+](C)(C)CC(O)CCl (configuration not stated) | inactive | 
7 | Cn1sccc1=O | inactive | 
8 | COc1ccc(N)c(C)c1 | inactive | 
9 | O=C(O)c1ccc(C(=O)O)c(C(=O)O)c1 | inactive | 
10 | CCCCCCCCCCCC(=O)N(C)CC(=O)O |  | 5.29% [at 8.39 µM] (inactive)
11 | CCC(C)NC(N)=O (configuration not stated) | inactive | 
12 | CC(=O)OC1CC(C)OC(C)O1 (configuration not stated) | inactive | 
13 | CC(C)CC(C)O (configuration not stated) | inactive | 
14 | COCc1ccc(COC)cc1 | inactive | 
15 | CCCCNc1ccccc1 | inactive | 
16 | CCCCC(CC)COC(C)=O (configuration not stated) | inactive | 
17 | O=C1CCCCC1 | inactive | 

Row | Structure (SMILES) | Potency | activity change, negative = inhibition
18 | CCC(C)c1ccccc1O (configuration not stated) | inactive | 
19 | Cc1cccc(C)c1[N+](=O)[O-] | inactive | 
20 | N#Cc1ccc(C2CCCc3cncn32)cc1 (configuration not stated) | inactive | 
21 | CC(=O)OC/C=C(\C)CC/C=C(\C)CCC=C(C)C | inactive | 
22 | O=C1CCC(=O)O1 | inactive | 
23 | CS(=O)(=O)c1ccc(Cl)cc1 | inactive | 
24 | Cc1cccnc1 | inactive | 
25 | CS(=O)(=O)O | inactive | 
26 | CNCCS(=O)(=O)O | inactive | 
27 | NC(=Nc1ccccc1)Nc1ccccc1 | inactive | 
28 | O=C(O)c1ccccc1C(c1ccc(O)cc1)c1ccc(O)cc1 | inactive | 
29 | CN1Cc2c(N)cccc2C(c2ccccc2)C1 (configuration not stated) | inactive | 
30 | C[n+]1ccn(CCO)c1 | inactive | 
31 | CCOC(=O)c1c(C)n(C)c2ccc(O)cc12 | inactive | 
32 | O=[N+]([O-])c1ccc2nc[nH]c2c1 | inactive | 
33 | CCCCCCCO | inactive | 
34 | CCCCCCCCCCCCCCCCCCOCC(O)CO (configuration not stated) | inactive | 

target: Beta-2 adrenergic receptor (Homo sapiens) (UniProt P07550); assay: Adrenergic beta2 receptor (ADRB2) small molecule antagonists, cell-based qHTS assay (AID 1963592); details: CHO-ADRB2 cells, isoproterenol-stimulated cAMP HTRF ratio, 0.5 h; series mostly up to 92.4 µM; also: nearly all actives have a fitted effect of over 50% in size
Sequence (P07550 whole entry, looked up): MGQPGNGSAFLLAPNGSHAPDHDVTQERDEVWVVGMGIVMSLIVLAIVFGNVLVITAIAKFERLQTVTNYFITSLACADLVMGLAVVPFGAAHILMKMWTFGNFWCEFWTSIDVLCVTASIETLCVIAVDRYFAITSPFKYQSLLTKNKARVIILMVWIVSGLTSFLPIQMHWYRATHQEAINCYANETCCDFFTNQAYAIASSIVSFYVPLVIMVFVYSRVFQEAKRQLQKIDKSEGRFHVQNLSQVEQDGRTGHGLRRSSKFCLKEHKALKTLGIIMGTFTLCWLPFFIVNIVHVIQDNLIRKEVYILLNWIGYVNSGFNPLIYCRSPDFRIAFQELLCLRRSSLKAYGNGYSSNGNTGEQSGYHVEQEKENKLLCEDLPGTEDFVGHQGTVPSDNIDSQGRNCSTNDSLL
Procedure, shortened: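 Assay format: CHO-ADRB2 cells, 18-20hr seeding at 37C/5% CO2, then compound plus 1nM isoproterenol agonist mix for 0.5hr RT. Homogeneous time-resolved fluorescence cAMP detection after 1hr, expressed as 665/615 nm ratio.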

Row | Structure (SMILES) | Potency | activity change, negative = inhibition
35 | S=C(NC1CCCCC1)NC1CCCCC1 | inactive | 
36 | O=c1cc(-c2ccccc2)oc2ccccc12 | inactive | 
37 | CC(C)(N=C=O)c1cccc(C(C)(C)N=C=O)c1 | inactive | 
38 | O=S(=O)(Oc1ccc(Cl)cc1Cl)c1ccccc1 | inactive | 
39 | Cn1sccc1=O | inactive | 
40 | NCCNCCNCCNCCN | inactive | 
41 | COc1ccc(N)c(C)c1 | inactive | 
42 | CCCCCCCCCCCC(=O)N(C)CC(=O)O | inactive | 
43 | CCC(C)NC(N)=O (configuration not stated) | inactive | 
44 | CC(=O)OC1CC(C)OC(C)O1 (configuration not stated) | inactive | 
45 | CC(C)CC(C)O (configuration not stated) | inactive | 
46 | COCc1ccc(COC)cc1 | inactive | 
47 | CCCCNc1ccccc1 | inactive | 
48 | O=C1CCCCC1 | inactive | 
49 | Cc1cccc(C)c1[N+](=O)[O-] | inactive | 
50 | N#Cc1ccc(C2CCCc3cncn32)cc1 (configuration not stated) | inactive | 
51 | CC(=O)OC/C=C(\C)CC/C=C(\C)CCC=C(C)C | inactive | 

Row | Structure (SMILES) | Potency | activity change, negative = inhibition
52 | O=C1CCC(=O)O1 | inactive | 
53 | CS(=O)(=O)c1ccc(Cl)cc1 | inactive | 
54 | Cc1cccnc1 | inactive | 
55 | CS(=O)(=O)O | inactive | 
56 | CNCCS(=O)(=O)O | inactive | 
57 | NC(=Nc1ccccc1)Nc1ccccc1 | inactive | 
58 | O=C(O)c1ccccc1C(c1ccc(O)cc1)c1ccc(O)cc1 | inactive | 
59 | CN1Cc2c(N)cccc2C(c2ccccc2)C1 (configuration not stated) | inactive | 
60 | C[n+]1ccn(CCO)c1 | inactive | 
61 | CCOC(=O)c1c(C)n(C)c2ccc(O)cc12 | inactive | 
62 | CC1=CC[C@@H]2C[C@H]1C2(C)C |  | -16.3% [at 19 µM] (inactive)
63 | c1ccc2c(c1)-c1cccc3c1c-2cc1ccccc13 | inactive | 
64 | C=CC(=O)NCOCCCC | inactive | 
65 | O=[N+]([O-])c1ccc2nc[nH]c2c1 | inactive | 
66 | CCCCCCCO | inactive | 
67 | CCCCCCCCCCCCCCCCCCOCC(O)CO (configuration not stated) | inactive | 
